Assay [1] can be described thus: anti-His antibody binders, primary screen, artefact control for SMM control protein annotation, biochemical, small-molecule microarray, 635 nm fluorescence (AID 1128).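 Also: score merges feature fluorescence with signal-to-noise for each printed compound spot.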 The settings on record: anti-His Alexa647 antibody binding, higher = more signal.
For assay [2], the system named is Human papillomavirus type 1a E7 protein (residues 1-88). Description: HPV1a E7 small-molecule binders, primary screen, biochemical, small-molecule microarray, residues 1-88, 635 nm (AID 1129). The settings on record: small-molecule microarray binding, fluorescence 635 nm; higher = more signal.
Assay [3] deals with Focal adhesion kinase 1 (Homo sapiens) (UniProt Q05397). Description: small-molecule microarray binders of FAK, primary screen, biochemical, 635/667 nm fluorescence, BSA, DTT (AID 1130).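 Also: composite of spot emission at 667 nm and signal to noise over triplicate slides.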 The settings on record: PTK2 binding, 635 nm fluorescence, higher = more signal.
Assay [4] deals with Fibrinogen (Alexa647-labelled). Nature of the assay: fibrinogen binders on compound microarrays, profiling panel, artefact control for SMM control-protein annotation, biochemical, small-molecule microarray, 635/667 nm fluorescence (AID 1131).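 Also: z-score merges 667 nm fluorescence with per-spot signal-to-noise over triplicate slides.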 Conditions: fibrinogen-A647 binding fluorescence, higher = more signal.
In assay [5] the target is Follistatin (Homo sapiens) (UniProt P19883). Description: follistatin binders on small-molecule microarrays, primary screen, biochemical, small-molecule microarray, 635/667 nm fluorescence (AID 1132). Conditions: FST binding, 635 nm fluorescence, higher = more signal.
Assay [6] concerns the target Fibroblast growth factor 2 (Homo sapiens) (UniProt P09038). Nature of the assay: FGF2 binders on small-molecule microarrays, primary screen, biochemical, small-molecule microarray, 635/667 nm fluorescence (AID 1133). The settings on record: small-molecule microarray binding, FGF2, fluorescence 635/667; higher = more signal.
Assay [7] can be described thus: mitochondrial membrane potential change in A549 cells, profiling panel, cell-based, JC-1 fluorescence, basal, 24 h, 100 nL (AID 1138).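 Also: A549 lung adenocarcinoma cells under basal conditions with no added stimulus; test concentration not given here.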 Conditions: higher = more signal.
The test system of a further assay is Lefty1. Nature of the assay: Lefty1 binders on small-molecule microarrays, primary screen, biochemical, small-molecule microarray, 635/667 nm fluorescence (AID 1139). Conditions: small-molecule microarray binding, fluorescence 635/667; higher = more signal.
For assay [8], the system named is wheat germ agglutinin (Triticum aestivum), Alexa647-labelled. Nature of the assay: wheat germ agglutinin binders on compound microarrays, profiling panel, artefact control for SMM control-protein annotation, biochemical, small-molecule microarray, 635/667 nm fluorescence (AID 1140).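 Also: score merges 667 nm feature emission with signal to noise over triplicate slides.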 The settings on record: WGA-A647 binding, 635 nm fluorescence, higher = more signal.

For assay [9], the target named is Luciferin 4-monooxygenase (Photinus pyralis) (UniProt P08659). Nature of the assay: firefly luciferase enzyme inhibitors, primary screen, biochemical, luminescence, purified enzyme, 2006 set (AID 1141).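 Also: cell-free assay with purified firefly luciferase at 100 ng per well in PBS; test concentration not given here.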 The settings on record: SteadyGlo luminescence, 30 min, higher = more signal, called active from +8 up or from −8 down.
The test system of assay [10] is Wnt5a (protein binding on small-molecule microarray). Nature of the assay: Wnt5a binders on small-molecule microarray, primary screen, biophysical, 635/667 nm fluorescence (AID 1142).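 Also: fluorescence read at 667 nm with signal to noise per printed feature.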 The settings on record: 635 nm fluorescence, higher = more signal.
Assay [11] can be described thus: cell viability in Huh7 cells, primary screen, cytotoxicity control for HCV replication inhibitor project, CellTiter-Glo luminescence, basal, 48 h (AID 1143).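 Also: Huh7 hepatoma cells carrying a hepatitis C replication reporter with no stimulus; test concentration not given here.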 Conditions: Huh7 HCV replicon, higher = more signal, called active from +8 up or from −8 down. On the technique in general: ATP-based viability assays read luminescence as a measure of living cells.
Assay [12] in a line: P. aeruginosa biofilm formation inhibitors, primary screen, PAO1 strain, BacTiter-Glo luminescence, LB-PBS (AID 1144). Conditions: 12 h, higher = more signal.
A short description of assay [13]: CREB reporter modulators without forskolin, primary screen, cell-based, PC12, CRE-LacZ reporter, unstimulated (AID 1145). The settings on record: no forskolin, luminescence, 4.5 h, higher = more signal, called active from +8 up or from −8 down.
Assay [14] can be described thus: CREB reporter modulators under forskolin, primary screen, cell-based, PC12, CRE-LacZ reporter, forskolin-stimulated (AID 1146).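 Also: PC12 cells with 6xCRE LacZ reporter stimulated by forskolin 10 µM; beta-galactosidase reporter signal reflecting CREB driven transcription.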 Conditions: luminescence, 4.5 h, higher = more signal, called active from +8 up or from −8 down.
Assay [15] deals with Streptavidin (Streptomyces avidinii) (UniProt P22629). Description: streptavidin binders on small-molecule microarray, primary screen, artefact control for SMM compound annotation, biophysical, 635/667 nm fluorescence (AID 1147).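 Also: signal reflects streptavidin binding to arrayed compounds as a control protein.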 Conditions: streptavidin binding, higher = more signal.
A short description of assay [16]: small-molecule binders of probe aInhba, primary screen, biochemical, small-molecule microarray, 635/667 nm fluorescence (AID 1148).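 Also: score merges 667nm spot fluorescence with signal-to-noise for antibody binding to printed compounds.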 The settings on record: higher = more signal.
In assay [17] the target is Torsin-1A (Homo sapiens) (UniProt O14656). Description: torsin A binders from cell lysate, primary screen, small-molecule microarray, wild-type, 635/667 nm (AID 1149). The settings on record: COS7 hTOR1A-WT lysate, 635 nm fluorescence, higher = more signal.
Assay [18] has the same target. Description: small-molecule binders of mutant TOR1A in lysate, primary screen, cell lysate, small-molecule microarray, COS7 lysate, 635/667 nm fluorescence (AID 1150).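 Also: score pools 667 nm emission and signal to noise measuring lysate protein binding.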 The settings on record: COS7 hTOR1A mutant lysate, 635 nm fluorescence, higher = more signal.
For assay [19], the system named is Sonic hedgehog protein (Shh). Description: small-molecule binders of Shh protein, primary screen, biochemical, small-molecule microarray, 635/667 nm fluorescence (AID 1151).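 Also: Shh protein binding to compounds spotted on small-molecule microarray slides; score combines spot fluorescence intensity with signal-to-noise across triplicate slides.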 Conditions: small-molecule microarray binding, 635 nm fluorescence; higher = more signal.

Calls of active or inactive are those of the source. Unless noted, no rule for the calls is given here.

Luciferin 4-monooxygenase (Photinus pyralis), sequence (P08659 whole entry, looked up): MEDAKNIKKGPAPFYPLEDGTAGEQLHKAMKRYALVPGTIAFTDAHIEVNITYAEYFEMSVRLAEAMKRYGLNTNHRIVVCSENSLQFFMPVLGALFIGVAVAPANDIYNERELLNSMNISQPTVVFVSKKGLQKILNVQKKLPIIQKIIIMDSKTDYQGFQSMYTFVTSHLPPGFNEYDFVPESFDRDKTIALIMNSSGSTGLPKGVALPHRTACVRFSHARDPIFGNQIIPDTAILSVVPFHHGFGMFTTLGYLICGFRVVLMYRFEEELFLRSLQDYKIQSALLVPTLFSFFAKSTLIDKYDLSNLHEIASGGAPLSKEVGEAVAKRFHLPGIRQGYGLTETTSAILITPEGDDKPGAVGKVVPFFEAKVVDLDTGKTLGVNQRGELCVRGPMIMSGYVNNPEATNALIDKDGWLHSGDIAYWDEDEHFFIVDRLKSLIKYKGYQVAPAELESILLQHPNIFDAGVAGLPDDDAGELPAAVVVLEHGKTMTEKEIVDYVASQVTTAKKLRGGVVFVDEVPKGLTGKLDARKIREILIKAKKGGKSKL
Streptavidin (Streptomyces avidinii), sequence (P22629 whole entry, looked up): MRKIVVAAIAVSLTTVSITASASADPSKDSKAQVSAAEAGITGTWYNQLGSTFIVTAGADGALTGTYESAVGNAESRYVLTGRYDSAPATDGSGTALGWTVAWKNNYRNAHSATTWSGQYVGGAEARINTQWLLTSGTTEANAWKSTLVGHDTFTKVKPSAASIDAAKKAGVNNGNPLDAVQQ
Follistatin (Homo sapiens), sequence (P19883 whole entry, looked up): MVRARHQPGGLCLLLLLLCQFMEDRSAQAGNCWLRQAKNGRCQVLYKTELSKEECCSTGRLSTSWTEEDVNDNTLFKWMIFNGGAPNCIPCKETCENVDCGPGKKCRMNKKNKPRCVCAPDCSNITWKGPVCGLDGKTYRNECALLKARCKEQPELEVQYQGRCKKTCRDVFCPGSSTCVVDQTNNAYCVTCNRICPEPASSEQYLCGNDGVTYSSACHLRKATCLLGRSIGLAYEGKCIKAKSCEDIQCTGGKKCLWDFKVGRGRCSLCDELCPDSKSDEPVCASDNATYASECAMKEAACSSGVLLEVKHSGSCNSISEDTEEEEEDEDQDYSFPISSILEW
Torsin-1A (Homo sapiens), sequence (O14656 whole entry, looked up): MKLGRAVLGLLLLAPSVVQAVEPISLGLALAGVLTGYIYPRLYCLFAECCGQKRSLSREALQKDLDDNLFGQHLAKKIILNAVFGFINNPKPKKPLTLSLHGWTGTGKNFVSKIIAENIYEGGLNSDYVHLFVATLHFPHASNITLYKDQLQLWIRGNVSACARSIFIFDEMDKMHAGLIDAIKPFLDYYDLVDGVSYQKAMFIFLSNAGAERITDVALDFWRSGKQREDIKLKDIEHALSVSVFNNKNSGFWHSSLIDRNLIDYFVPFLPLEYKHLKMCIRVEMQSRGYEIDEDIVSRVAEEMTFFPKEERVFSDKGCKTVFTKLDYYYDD
Focal adhesion kinase 1 (Homo sapiens), sequence (Q05397 whole entry, looked up): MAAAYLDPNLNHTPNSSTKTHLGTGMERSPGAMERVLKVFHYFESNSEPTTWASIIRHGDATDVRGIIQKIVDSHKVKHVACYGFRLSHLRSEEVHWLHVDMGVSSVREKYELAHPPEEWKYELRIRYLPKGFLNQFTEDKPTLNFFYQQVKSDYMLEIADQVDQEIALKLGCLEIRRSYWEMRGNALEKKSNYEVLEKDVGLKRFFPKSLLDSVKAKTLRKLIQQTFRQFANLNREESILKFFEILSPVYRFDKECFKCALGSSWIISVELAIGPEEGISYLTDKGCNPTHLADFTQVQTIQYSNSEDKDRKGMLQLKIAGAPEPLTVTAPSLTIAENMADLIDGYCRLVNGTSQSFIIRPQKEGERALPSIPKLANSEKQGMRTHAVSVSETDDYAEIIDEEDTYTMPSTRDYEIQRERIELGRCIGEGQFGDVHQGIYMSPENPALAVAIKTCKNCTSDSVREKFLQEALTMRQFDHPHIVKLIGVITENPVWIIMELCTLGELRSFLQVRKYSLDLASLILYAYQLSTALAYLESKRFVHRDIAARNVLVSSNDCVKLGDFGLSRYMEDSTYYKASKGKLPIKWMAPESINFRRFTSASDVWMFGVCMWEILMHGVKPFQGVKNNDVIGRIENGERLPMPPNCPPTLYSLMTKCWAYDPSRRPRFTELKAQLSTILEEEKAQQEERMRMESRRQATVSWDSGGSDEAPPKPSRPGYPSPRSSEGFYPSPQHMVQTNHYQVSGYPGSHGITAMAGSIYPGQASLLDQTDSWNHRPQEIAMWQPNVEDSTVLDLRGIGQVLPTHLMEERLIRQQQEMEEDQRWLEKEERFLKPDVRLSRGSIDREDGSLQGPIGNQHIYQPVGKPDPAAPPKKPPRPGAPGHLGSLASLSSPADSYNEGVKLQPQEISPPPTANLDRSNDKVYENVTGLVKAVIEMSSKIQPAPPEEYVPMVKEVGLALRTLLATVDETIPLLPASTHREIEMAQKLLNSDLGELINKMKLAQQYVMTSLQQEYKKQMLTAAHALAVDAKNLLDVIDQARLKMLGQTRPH
Fibroblast growth factor 2 (Homo sapiens), sequence (P09038 whole entry, looked up): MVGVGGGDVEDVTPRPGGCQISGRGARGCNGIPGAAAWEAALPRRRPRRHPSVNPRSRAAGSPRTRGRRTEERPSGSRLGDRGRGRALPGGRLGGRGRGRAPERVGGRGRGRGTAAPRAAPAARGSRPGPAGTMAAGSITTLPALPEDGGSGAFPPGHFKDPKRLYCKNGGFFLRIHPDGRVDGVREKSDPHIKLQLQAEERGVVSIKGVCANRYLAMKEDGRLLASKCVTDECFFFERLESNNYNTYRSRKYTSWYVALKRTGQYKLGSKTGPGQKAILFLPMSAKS

As to `Cc1ccc(S[C@]2(C(=O)NCC(C)C)CC(=O)N(Cc3cc(C(F)(F)F)cc(C(F)(F)F)c3)[C@@H]2c2ccc(CO)cc2I)cc1`, the composite z-score in assay [1] was -0.316; in assay [2], -1.08; in assay [3], -0.55; in assay [4], -0.819; in [5], -1.59; in assay [6], -1.1. The composite z-score in the assay with Lefty1 is -2.21; in assay [8], -0.192; in assay [10] it was -0.0088; in assay [15] it was -0.634; in assay [16], 0.0173; with Torsin-1A (Homo sapiens) [17], -1.72. Further, the composite z-score with Torsin-1A (Homo sapiens) [18] is -0.913; in [19], -1.05. Besides, the z-score in [7] was -0.553; in assay [9], 0.328 (inactive); in [11] it was -1.19 (inactive); in [12], -0.486 (inactive); in assay [13], 0.441 (inactive); in assay [14], 0.845 (inactive).
Consider `COc1ccc([Si](C)(C)[C@H]2[C@H](CCn3cc([C@H](O)c4ccccc4)nn3)O[C@@]3(C(=O)N(Cc4cccc(N5CCOC5=O)c4)c4ccccc43)[C@@H]2C)cc1`, for which the composite z-score in [1] came to 0.0694; in assay [2] it was 0.679; in assay [3], 0.0871; in [4] it was 0.401; in assay [5], 1.28; in assay [6], 0.669. The composite z-score was 0.892 in the assay on Lefty1; 0.22 in assay [8]; 0.488 in assay [10]; 0.283 in assay [15]; -0.362 in assay [16]; 0.132 in the assay with Torsin-1A (Homo sapiens) [17]. Besides, the composite z-score worked out at 0.199 with Torsin-1A (Homo sapiens) [18] and 1.5 in [19]. Besides, the z-score is 0.711 in [7]; 0.387 (inactive) in assay [9]; -1.78 (inactive) in [11]; -0.394 (inactive) in [12]; -0.36 (inactive) in assay [13]; 1.32 (inactive) in assay [14].
For the molecule `COC(=O)[C@@]1(Cc2ccc(OC)cc2)[C@H]2c3cc(C(=O)N4CCCC4)n(Cc4ccccc4)c3C[C@H]2CN1C(=O)c1ccccc1`, the composite z-score in assay [1] is 3; in [2], 1.25; in assay [3], 1.32; in assay [4], 1; in [5] it was 0.506; in [6], -0.368. Also, the composite z-score in the assay on Lefty1 is -0.292; in [8], 1.1; in assay [10] it was 2.34; in [15], 2.04; in assay [16], 1.76; with Torsin-1A (Homo sapiens) [17], -0.0218. Besides, the composite z-score is 0.107 in the assay with Torsin-1A (Homo sapiens) [18] and -0.442 in [19]. Also, the z-score in assay [7] is 0.581; in assay [9] it was 2.01 (inactive); in [11] it was -2.68 (inactive); in assay [12], 0.888 (inactive); in assay [13] it was 0.194 (inactive); in assay [14], -0.754 (inactive).
`COCCOC(=O)N1C(=O)[C@@]2(c3cc(C#CCCO)ccc31)[C@H](C(=O)Nc1nc3ccccc3s1)[C@H]1C(=O)O[C@H](c3ccccc3)[C@H](c3ccccc3)N1[C@@H]2c1ccc(OCCO)cc1`: the composite z-score came to 0.738 in assay [1]; 0.957 in assay [2]; 0.128 in [3]; 0.944 in [4]; 1.27 in assay [5]; 1.65 in assay [6]. Besides, the composite z-score in the assay with Lefty1 was found to be 1.26; in assay [8] it was 0.482; in assay [10] it was 0.281; in [15], 1.06; in assay [16], 0.138; with Torsin-1A (Homo sapiens) [17], 0.367. Besides, the composite z-score is 1.42 with Torsin-1A (Homo sapiens) [18] and 1.56 in assay [19]. In addition, the z-score in [7] was -2.4; in assay [9], -2.56 (inactive); in [11], -0.224 (inactive); in assay [12], -1.05 (inactive); in assay [13], -1.14 (inactive); in [14], -0.432 (inactive).
Regarding `O=C1O[C@H](c2ccccc2)[C@H](c2ccccc2)N2[C@H]1[C@@H](C(=O)O)[C@]1(C(=O)Nc3ccc(C#CC4=CCCCC4)cc31)[C@H]2c1ccccc1OCCO`, the composite z-score came to 1.76 in assay [1]; 1.23 in assay [2]; 0.827 in [3]; 0.922 in assay [4]; 1.26 in assay [5]; 1.08 in assay [6]. The composite z-score stood at 1.63 in the assay with Lefty1; 1.18 in [8]; 1.02 in assay [10]; 1.97 in assay [15]; 0.17 in assay [16]; 0.849 in the assay with Torsin-1A (Homo sapiens) [17]. Also, the composite z-score in the assay with Torsin-1A (Homo sapiens) [18] stood at 0.516; in assay [19], 0.892. Further, the z-score in assay [7] is -2.56; in assay [9] it was -6.51 (inactive); in assay [11] it was -4.67 (inactive); in [12], -0.177 (inactive); in assay [13], 17.1 (active); in assay [14], 26.1 (active).

The values above are taken from PubChem BioAssay.
